This note sets out measurements from PubChem BioAssay (NCI).

Molecules are shown by their SMILES. The panel holds about 83,000 compounds, 20% with a hit somewhere; the sample as a whole holds those more often.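 Each cell line was grown in a 96-well plate and treated with one concentration of compound for 48 hours. Values below 10 were considered active.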 Values without a mark were called inactive. The source made the active and inactive calls.

For this test, the system named is HT29 colon. Kind of test: NCI-60 one-dose screen, 48 h (100 = growth as untreated, 0 = no growth, -100 = all killed). Conditions: 10 µM unless noted.
Take `COc1ccc2[nH]cc(-c3nc(-c4c[nH]c5ccncc45)cs3)c2c1`: the growth is -15.7% (active).

As to `Oc1ccc(CN2CCC(N3CCCCC3)CC2)c2cccnc12`, the growth was 105%.

Take `CC(C)(C)c1cc(-c2nc3ccc(N4CCN(S(C)(=O)=O)CC4)cc3[nH]2)cc(C(C)(C)C)c1O`: the growth is 81%.

Regarding `COc1ccc2c(c1)c(-c1noc(C(=O)c3cn(C)c4ccc(Br)cc34)n1)cn2C`, the growth was 92.5%.

Consider `C[C@H](NC(=O)[C@@H](C)N)[C@H](Oc1ccc2c(cnn2-c2ccc(F)cc2)c1)c1ccc2c(c1)OCCO2`, for which the growth was 2.47% (active).

Turning to `C=C(C)[C@@H]1CC[C@]2(C(=O)O)CC[C@]3(C)[C@H](CC[C@@H]4[C@@]5(C)C[C@@H](Cc6cn(CCO[C@@H]7O[C@H](COC(C)=O)[C@H](OC(C)=O)[C@H](OC(C)=O)[C@H]7OC(C)=O)nn6)[C@H](O)C(C)(C)[C@@H]5CC[C@]43C)[C@@H]12`, the growth is 77.9%.

`CCN(CC)CCOc1ccc(-c2c(-c3ccccc3)c(=O)oc3ccccc23)cc1`: the growth was 51.7%.

For the molecule `COc1ccc2c(O)c(/C=C3\N=Nc4ccccc43)oc2c1C[C@@H]1CCNC[C@H]1F`, the growth is 12.3%.

In the case of `COc1cc(OC)cc(C2=C3CC[C@@H]4[C@H](CC[C@]5(C)C(=O)CC[C@@H]45)C3=CC3C(O)c4cccnc4N4C(=O)COC234)c1` (stereo partly drawn), the growth is 104%.

For the molecule `CC(=O)N1N=C(c2ccc(Nc3nc(Nc4ccc(Cl)cc4)nc(Nc4ccc(Cl)cc4)n3)cc2)CC1c1ccco1` (stereo not drawn), the growth was 97.8%.

Consider `CCS/C(Nc1ccccc1)=C(\C#N)C(=O)N/N=C/c1ccc(Cl)cc1Cl`, for which the growth is 9.53% (active).

With `CCOC(=O)C(=Cc1cccc(Cl)c1)C(=O)OCC`, the growth is -62.5% (active).

Consider `CN[C@]12CC3(C=CC(=O)C=C3)O[C@@]1(Cc1ccc(OC)cc1)N(C)C(=O)N2`, for which the growth was 7.83% (active).
